From PubChem BioAssay (Tox21)
Results filed as inconclusive are left out. Activity calls are given as the source filed them. Calls follow the shape of the dose curve; as a rule, active = well fitted inhibition curve with a large enough effect in the repeat runs; inconclusive = weak or mixed curves; inactive = flat fitted curve, though single readings scatter.

assay: qHTS assay to identify small molecule HDAC inhibitors (AID 1259364); settings: HCT-116 HDAC-Glo I/II luminescence, 2 h; series mostly up to 92.4 µM; activity change, negative = inhibition: at the top concentration; also: nearly all actives have a fitted effect of over 45% in size; as to activity change, negative = inhibition: top concentration of the series differs between compounds
Text: U.S. Tox21 Program National Center for Advancing Translational Sciences [NCATS] NIH Chemical Genomics Center [NCGC] U.S. Environmental Protection Agency [EPA] National Institutes of Environmental Health Sciences [NIEHS] National Toxicology Program [NTP] U.S. Food and Drug Administration [FDA] Tox21 Assay Overview: Histone deacetylases (HDACs) are a group of epigenetic enzymes that regulate gene expression by histone deacetylation. HDACs are capable of introducing epigenetic modifications and such aberrations contribute to the onset and progression of several human diseases, thus making HDACs a popular therapeutic target. For identifying endogenous class I/II HDAC inhibitors a homogenous, luminogenic HDAC I/II cell based assay was used to measure the relative activity of class I and II HDACs from cells. Wild type HCT-116 cells were used to screen Tox21 libraries for identifying class I/II HDAC inhibitors.
Tox21 Assay Protocol Summary: HCT-116 cells were dispensed at 1,500 per well in 5uL of culture medium into white solid bottom 1536-well plates (Greiner Bio-One, Monroe, NC) using a Multidrop Combi (Thermo Scientific, Waltham, MA) dispenser. The assay plates were incubated at 37 C and 5% CO2 for an overnight, and then 23nL of compounds dissolved in DMSO and positive control were transferred using a Pintool station (Wako, San Diego, CA). The assay plates were incubated at 37C and 5% CO2 for 2hr. After compound treatment, 4uL of HDAC-Glo reagent (Promega Corporation, Madison, WI) was added to each well of the assay plates using Flying Reagent Dispenser (FRD, Aurora Discovery, San Diego, CA) and incubated the assay plates at room temperature for 30min. The luminescence signal was quantified using a ViewLux plate reader (Perkin Elmer, Shelton, CT).
% is scaled to controls: 0 for no effect and ±100 for the full control effect; potency is read from the fitted curve at half-maximal effect.

SMILES	activity change, negative = inhibition	Potency
CCC1(c2cccc(O)c2)CCCCN(C)C1 (stereo not given)	16.5% [at 42.5 µM] (inactive)	–
CCN1CCCC1CNC(=O)C(O)(c1ccccc1)c1ccccc1 (stereo not given)	-5.85% [at 42.5 µM] (inactive)	–
CC(C)c1ccc(O)cc1	2.58% (inactive)	–
CCCCOC(C)=O	2.77% (inactive)	–
ClC(Cl)(Cl)Cl	-1.37% (inactive)	–
Cc1ccc(-c2nc3ccc(C)cn3c2CC(=O)N(C)C)cc1	-7.04% [at 42.5 µM] (inactive)	–
C[C@H]1CCCC(=O)CCC/C=C/c2cc(O)cc(O)c2C(=O)O1	–	inactive
O=C/C=C/c1ccco1	1.75% (inactive)	–
C=C1CC[C@@]2(O)[C@H]3Cc4ccc(O)c5c4[C@@]2(CCN3CC2CC2)[C@H]1O5	18.2% [at 42.5 µM] (inactive)	–
COC(=O)[C@@H](N)CCCN/C(N)=N/[N+](=O)[O-]	2.48% [at 42.5 µM] (inactive)	–
CCC(C(N)=O)N1CCCC1=O (stereo not given)	-0.774% [at 42.5 µM] (inactive)	–
CCOC(=O)c1ncn2c1CN(C)C(=O)c1c(I)cccc1-2	-9.69% [at 42.5 µM] (inactive)	–
CCc1cc(OC)c(C[C@H](C)N)cc1OC	13.2% (inactive)	–
ClCC1CO1 (stereo not given)	1.6% (inactive)	–
CCN[C@@H](C)Cc1ccccc1	3.57% (inactive)	–
C=CC(=O)OCCN(C)C	1.18% (inactive)	–
CCCCS(=O)(=O)Cl	-1.77% (inactive)	–
OCC(Cl)CCl (stereo not given)	0.0573% (inactive)	–
c1cncc([C@@H]2CCCCN2)c1	14.8% (inactive)	–
N#CC(Br)(Br)C(N)=O	-1.54% (inactive)	–

SMILES	activity change, negative = inhibition	Potency
CC(C)(C1CCC(O)CC1)C1CCC(O)CC1 (stereo not given)	1.36% (inactive)	–
CC(C)(C)C(=O)Cl	9.71% (inactive)	–
CCOC(=O)CC(SP(=S)(OC)OC)C(=O)OCC (stereo not given)	–	inactive
Nc1c(Cl)c(F)nc(OCC(=O)O)c1Cl	1.44% (inactive)	–
CCCCCCC(=O)CCCCCC/C=C/C[C@@H](O)[C@H](O)[C@@](N)(CO)C(=O)O	6.81% [at 19 µM] (inactive)	–
C[C@@H](N)[C@@H](O)c1ccccc1	2.45% [at 42.5 µM] (inactive)	–
Cn1c(CCCC(=O)O)nc2cc(N(CCCl)CCCl)ccc21	-3.01% [at 42.5 µM] (inactive)	–
O=c1[nH]c2ccccc2n1C1CCNCC1	-0.252% [at 42.5 µM] (inactive)	–
C1CN2CCC1CC2	-0.255% [at 42.5 µM] (inactive)	–
O=C(Cl)CCl	-0.354% (inactive)	–
NNCc1ccccc1	–	11.1 µM (active)
O=C1C2CC=CCC2C(=O)N1SC(Cl)(Cl)Cl (stereo not given)	–	inactive
CCCN1CCC[C@@H]2Cc3nc(N)ncc3C[C@H]21	-25.6% [at 42.5 µM] (inactive)	–
C[C@H](N)C(=O)c1ccccc1	0.821% (inactive)	–
C=CC1(C)OC(=O)N(c2cc(Cl)cc(Cl)c2)C1=O (stereo not given)	–	inactive
C=CC=O	7.73% (inactive)	–
CC(Cc1ccccc1)NCCCCl (stereo not given)	-3.36% [at 42.5 µM] (inactive)	–
COc1ccc2c(C(=O)c3ccc(Cl)cc3)c(C)n(CC(=O)O)c2c1	-0.82% [at 42.5 µM] (inactive)	–
C=C(Cl)CCl	3.03% (inactive)	–
CC(Cl)(Cl)Cl	3.85% (inactive)	–
